The record followed here is PubChem BioAssay.

Where “and” joins values, the source holds several entries; their conditions need not be identical. Equal entries are not always repeated. Inconclusive results are not listed. Calls of active or inactive are those of the source.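 How the source made its calls, unless noted: active means normalized viability below 100% at a tested concentration; inactive means the rest.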

Assay [1] in a line: growth inhibition of DIPG glioma cells, dose response, cell-based, SU-DIPG-XVII, MIPE5.0, CellTiter-Glo, qHTS (AID 1347060; cut-off not given, nearly all actives have AC50 up to about 26 µM;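 on AC50: cells exposed to compound for 48 hours before viability readout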). To be noted: SU-DIPG-XVII viability, CellTiter-Glo ATP luminescence.
The nature of assay [2]: growth inhibition of DIPG glioma cells, dose response, cell-based, SU-DIPG-XIII, MIPE4.0, CellTiter-Glo, qHTS (AID 1347061; cut-off not given, nearly all actives have AC50 up to about 37 µM;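 further: cells exposed to compound for 48 hours before readout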). To be noted: SU-DIPG-XIII viability, CellTiter-Glo ATP luminescence.
Assay [3] is described as follows: growth inhibition of DIPG glioma cells, dose response, cell-based, JHH-DIPG-1, MIPE4.0, CellTiter-Glo, qHTS (AID 1347062; cut-off not given, nearly all actives have AC50 up to about 27 µM;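 on AC50: cells exposed to compound for two days before readout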). To be noted: JHH-DIPG-1 viability, CellTiter-Glo ATP luminescence.
A short description of assay [4]: growth inhibition of DIPG glioma cells, dose response, cell-based, SU-DIPG-IV, MIPE4.0, CellTiter-Glo, qHTS (AID 1347063; cut-off not given, nearly all actives have AC50 up to about 30 µM;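 further: compound exposure lasted 48 hours before the viability readout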). As to conditions: SU-DIPG-IV viability, CellTiter-Glo ATP luminescence. For orientation: ATP-based viability assays read luminescence as a measure of living cells.
A short description of assay [5]: growth inhibition of DIPG glioma cells, dose response, cell-based, SU-DIPG-XIII, MIPE5.0, CellTiter-Glo, qHTS (AID 1347064; cut-off not given, nearly all actives have AC50 up to about 23 µM;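 on AC50: cells exposed to compound for 48 hours before the viability read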). As to conditions: SU-DIPG-XIII viability, CellTiter-Glo ATP luminescence.
A short description of assay [6]: viability loss in pontine glioma line – cell-based, SU-DIPG-XXV, MIPE5.0, CellTiter-Glo, qHTS, dose response (AID 1347065; cut-off not given, nearly all actives have AC50 up to about 26 µM;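 further: cells exposed to compound for 48 hours before ATP readout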). To be noted: CellTiter-Glo ATP luminescence.
The nature of assay [7]: JHH-DIPG-1 glioma cell viability, MIPE5.0 library, CellTiter-Glo luminescence, qHTS (AID 1347067; cut-off not given, nearly all actives have AC50 up to about 26 µM;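 further: cells exposed to compound for 48 hours before readout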). To be noted: JHH-DIPG-1 glioma viability, CellTiter-Glo ATP luminescence.
The nature of assay [8]: modifiers of HSF1 nuclear foci, imaging, Selleck Cancer Library (AID 1347162; in the data active means plate-normalised HSF1 focus index below about 0.46). As to conditions: human cells, at 10 µM; SSMD: measured here: HSF1 foci SSMD mean; cell count: measured here: cell number; plate-normalised HSF1 focus index: stronger effect = lower value.
Assay [9] can be described thus: SU-DIPG-XXV glioma cell viability, MIPE5.0 library, qHTS (AID 1347068; cut-off not given, nearly all actives have IC50 up to about 30 µM). Background: qHTS replaces the single test concentration by a dilution series.
Assay [10] is described as follows: SU-DIPG-VI glioma cell viability, MIPE4.0 library, CellTiter-Glo luminescence, qHTS (AID 1347066; cut-off not given, nearly all actives have AC50 up to about 30 µM;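 further: cells exposed to compound for 48 hours before readout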). To be noted: CellTiter-Glo ATP luminescence.
Assay [11] in a line: sensitizers of A549 cells to miR-34 induction, primary screen, imaging, A549 dox-inducible miR-34, nuclei and caspase counts (AID 1347080;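 active means compounds whose cell count with miR-34 switched on is under 0.7 times the count with it off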). To be noted: A549 miR-34 inducible, Hoechst nuclei count, 48 h.
Assay [12] is described as follows: survival rescue of mitochondrial mutant cells in low glucose, primary screen, MELAS cybrids, Rieske KO mouse fibroblasts, CellTiter-Glo (AID 1508586;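 active means mean z-score across replicates of 1.96 or higher in either the MELAS or the Rieske mutant cell line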;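 further: z relative to plate mean and SD of compound and empty wells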).
Assay [13] in a line: ovarian cancer cell viability with rucaparib, profiling panel, oncology-focused library, rucaparib conditional (AID 1508598). To be noted: patient-derived ovarian cancer cells, CellTiter-Glo viability, 144 h, stronger effect = lower value.
Setting [14] is: stronger effect = lower value, cell number ratio, induced over uninduced.
Where [15] appears, read: measured here: relative caspase fold change +Dox/-Dox.
Setting [16] is: measured here: total cells with miR-34 induction, stronger effect = lower value.
The mark [17] stands for this setting: measured here: total cells without miR-34 induction.
The mark [18] stands for this setting: MELAS cybrid survival, CellTiter-Glo 48 h, stronger effect = higher value.
Setting [19] is: Rieske KO mouse fibroblast survival, CellTiter-Glo 72 h.

In general, AC50 refers to the midpoint of the concentration-response curve, whichever way the signal moves. Regarding `O=C(/C=C/c1cccnc1)NCCCCC1CCN(C(=O)c2ccccc2)CC1`, the AC50 in assay [1] is 11.8 nM (active); in assay [2] it was 0.0166 µM (active); in assay [3] it was 0.00418 µM (active); in assay [4] it was 20.9 nM (active); in assay [5], 1.86 nM (active); in assay [6], 4.68 nM (active). Also, the half-maximal activity concentration (AC50) in assay [7] was 4.17 nM (active). The SSMD in [8] is 1.27. The cell count in [8] came out at 7280. In assay [8], the plate-normalised HSF1 focus index was 1.05 (inactive).

Regarding `COc1ccc2c3n(c(=NC(=O)c4cccnc4)nc2c1OC)CCN3`, the concentration at half-maximal activity (AC50) in assay [1] is 1050 nM (active); in assay [2] it was 13.2 µM (active); in assay [3] it was 8.33 µM (active); in assay [4], 1050 nM (active); in assay [5], 742 nM (active); in assay [6] it was 590 nM (active). Moreover, the call in assay [9] was inactive. This compound also gave an SSMD in assay [8] of -0.125. The compound also registered a cell count in assay [8] of 7610. Also, the plate-normalised HSF1 focus index in assay [8] was 0.991 (inactive).

In the case of `CCCCCCCCCC(=O)N[C@@H](Cc1c[nH]c2ccccc12)C(=O)N[C@H](CC(N)=O)C(=O)N[C@@H](CC(=O)O)C(=O)N[C@@H]1C(=O)NCC(=O)N[C@@H](CCCN)C(=O)N[C@@H](CC(=O)O)C(=O)N[C@H](C)C(=O)N[C@@H](CC(=O)O)C(=O)NCC(=O)N[C@H](CO)C(=O)N[C@@H]([C@@H](C)CC(=O)O)C(=O)N[C@@H](CC(=O)c2ccccc2N)C(=O)O[C@@H]1C`, the call in [1], in assay [2], in assay [3], in [4], in [5] and in assay [10] was inactive. Moreover, the compound was called inactive in assay [7].

As to `Nc1cccc2c1CN([C@H]1CCC(=O)NC1=O)C2=O`, the compound was called inactive in assay [1], in [2], in assay [3], in [4], in assay [5] and in [7]. In [9], the call was inactive.

For `CO[C@H]1/C=C/O[C@@]2(C)Oc3c(C)c(O)c4c(O)c(c(/C=N/N5CCN(C)CC5)c(O)c4c3C2=O)NC(=O)/C(C)=C\C=C\[C@H](C)[C@H](O)[C@@H](C)[C@@H](O)[C@@H](C)[C@H](OC(C)=O)[C@@H]1C`, the outcome in [1], in [2], in assay [3], in assay [4] and in assay [7] was inactive. Besides, in [5], the AC50 was 20900 nM (active). In addition, the fold change in assay [11] (setting [14]) was 0.839 (inactive) and 0.889 (inactive); in assay [11] (setting [15]), 1.31 and 1.13. Moreover, the cell count in [11] (setting [16]) is 9030 and 9880; in assay [11] (setting [17]), 10800 and 11100. Moreover, the z-score is 1.76 (inactive) and 0.859 (inactive) in assay [12] (setting [18]); -0.112 and -0.159 in [12] (setting [19]).

Turning to `COc1nccc(-c2c(-c3ccc(F)cc3)ncn2C2CCNCC2)n1`, the compound was classed as inactive in assay [1], in assay [2], in assay [3], in [4], in assay [5] and in assay [6]. Also, the compound was called inactive in assay [7] and in [9].

One may read the viability as a read-out of living cells in per cent, often relative to untreated cells. On to `CNC(=O)c1ccc(C)c(-n2c(C)cc(OCc3ccc(F)cc3F)c(Br)c2=O)c1`, for which the compound was classed as inactive in assay [1], in assay [2], in assay [3], in assay [4], in [5] and in assay [9]. Further, the fold change in assay [11] (setting [14]) was 0.88 (inactive); in assay [11] (setting [15]), 0.999. Also, the cell count in [11] (setting [16]) was found to be 7360; in [11] (setting [17]), 8370; in assay [8], 7630. For the same compound, in assay [8], the SSMD amounted to 3.49. In addition, the plate-normalised HSF1 focus index in [8] is 1.22 (inactive). The z-score is -0.398 (inactive) in [12] (setting [18]) and -1.25 in [12] (setting [19]). Also, the viability in assay [13] (at 0.000305 µM, OCI-C5x cells, with rucaparib 10 µM, 100% = cells with rucaparib alone) is 104% (inactive); in assay [13] (at 0.000305 µM, OCI-C5x cells, without rucaparib), 124% (inactive); in [13] (at 0.000305 µM, OCI-P5x cells, with rucaparib 20 µM, 100% = cells with rucaparib alone) it was 115% (inactive); in assay [13] (at 0.000305 µM, OCI-P5x cells, without rucaparib), 115% (inactive); in [13] (at 0.00122 µM, OCI-C5x cells, with rucaparib 10 µM, 100% = cells with rucaparib alone), 110% (inactive); in assay [13] (at 0.00122 µM, OCI-C5x cells, without rucaparib) it was 124% (inactive). Also, the viability in [13] (at 0.00122 µM, OCI-P5x cells, with rucaparib 20 µM, 100% = cells with rucaparib alone) was 107% (inactive); in assay [13] (at 0.00122 µM, OCI-P5x cells, without rucaparib) it was 105% (inactive); in assay [13] (at 0.00488 µM, OCI-C5x cells, with rucaparib 10 µM, 100% = cells with rucaparib alone), 105% (inactive); in assay [13] (at 0.00488 µM, OCI-C5x cells, without rucaparib), 102% (inactive); in assay [13] (at 0.00488 µM, OCI-P5x cells, with rucaparib 20 µM, 100% = cells with rucaparib alone), 112% (inactive); in assay [13] (at 0.00488 µM, OCI-P5x cells, without rucaparib) it was 111% (inactive). In addition, the viability in assay [13] (at 0.0195 µM, OCI-C5x cells, with rucaparib 10 µM, 100% = cells with rucaparib alone) is 97.8% (active); in assay [13] (at 0.0195 µM, OCI-C5x cells, without rucaparib), 113% (inactive); in assay [13] (at 0.0195 µM, OCI-P5x cells, with rucaparib 20 µM, 100% = cells with rucaparib alone) it was 114% (inactive); in [13] (at 0.0195 µM, OCI-P5x cells, without rucaparib) it was 107% (inactive); in [13] (at 0.0781 µM, OCI-C5x cells, with rucaparib 10 µM, 100% = cells with rucaparib alone), 101% (inactive); in assay [13] (at 0.0781 µM, OCI-C5x cells, without rucaparib), 106% (inactive). The viability in [13] (at 0.0781 µM, OCI-P5x cells, with rucaparib 20 µM, 100% = cells with rucaparib alone) is 108% (inactive); in assay [13] (at 0.0781 µM, OCI-P5x cells, without rucaparib) it was 108% (inactive); in assay [13] (at 0.313 µM, OCI-C5x cells, with rucaparib 10 µM, 100% = cells with rucaparib alone) it was 90.4% (active); in assay [13] (at 0.313 µM, OCI-C5x cells, without rucaparib), 119% (inactive); in assay [13] (at 0.313 µM, OCI-P5x cells, with rucaparib 20 µM, 100% = cells with rucaparib alone), 112% (inactive); in [13] (at 0.313 µM, OCI-P5x cells, without rucaparib) it was 112% (inactive). In addition, the viability is 91.7% (active) in assay [13] (at 1.25 µM, OCI-C5x cells, with rucaparib 10 µM, 100% = cells with rucaparib alone); 112% (inactive) in [13] (at 1.25 µM, OCI-C5x cells, without rucaparib); 110% (inactive) in assay [13] (at 1.25 µM, OCI-P5x cells, with rucaparib 20 µM, 100% = cells with rucaparib alone); 108% (inactive) in [13] (at 1.25 µM, OCI-P5x cells, without rucaparib); 123% (inactive) in assay [13] (at 5 µM, OCI-C5x cells, with rucaparib 10 µM, 100% = cells with rucaparib alone); 129% (inactive) in [13] (at 5 µM, OCI-C5x cells, without rucaparib). In addition, the viability was 110% (inactive) in [13] (at 5 µM, OCI-P5x cells, with rucaparib 20 µM, 100% = cells with rucaparib alone) and 105% (inactive) in [13] (at 5 µM, OCI-P5x cells, without rucaparib).
